# MsrA inhibitor: inhibitors of bovine MsrA. purified bovine MsrA, absorbance read-out. inhibition, % at 15.5 µM. 360,000 compounds, 0.75% hits. AID 651718; in the data active = inhibition above about 4.5%
# PKA-R2B act: activators of human PKA-R2B complex; P22694+P31323; PKA-R2B holoenzyme dissociation, Cy5-IP20 fluorescence polarization; R2B truncated from residue 108, S112A mutant; 0% DMSO only, 100% 113 µM cGMP; activation, % at 11.4 µM; 340,000 compounds, 0.079% hits;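 active = activation above a cutoff set at the mean over all compounds plus 3 SD, cut at about 18% in these data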;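 note: higher means more holoenzyme dissociation and a rise in polarization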
# Target sequence (P31323 whole entry, looked up, other chains not shown, the tested form may be a part): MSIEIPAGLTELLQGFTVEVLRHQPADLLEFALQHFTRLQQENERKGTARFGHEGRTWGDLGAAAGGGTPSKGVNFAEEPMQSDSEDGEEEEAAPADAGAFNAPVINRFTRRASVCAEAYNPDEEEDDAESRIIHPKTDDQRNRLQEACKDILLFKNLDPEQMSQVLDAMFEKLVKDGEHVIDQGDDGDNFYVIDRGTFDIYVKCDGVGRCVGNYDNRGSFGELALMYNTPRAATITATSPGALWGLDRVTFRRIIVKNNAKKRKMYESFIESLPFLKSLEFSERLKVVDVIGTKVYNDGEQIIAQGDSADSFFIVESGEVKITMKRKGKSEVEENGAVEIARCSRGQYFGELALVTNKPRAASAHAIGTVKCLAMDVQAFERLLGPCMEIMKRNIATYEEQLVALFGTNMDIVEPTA
# PKA-R1A activ: activates the PKA-R1A holoenzyme complex. activation, % at 11.4 µM. P00514+P68181. AID 504707. 340,000 compounds, 0.083% hits. PKA-R1A dissociation, Cy5-IP20 fluorescence polarization; scaled: DMSO 0%, 113 µM cGMP 100%;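 active = percent activation above the mean of all tested compounds plus 3 SD, cut at about 19% in these data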;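 note: higher means more PKAc released from R1A so a rise in polarization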
# bovine MsrA act: bovine methionine sulfoxide reductase A activation; purified bovine MsrA, absorbance read-out; activation, % at 10.6 µM; 360,000 compounds, 0.3% hits; in the data active = activation above about 7.5%
# Mot1-301 SUMO: blocks SUMOylation pathway, rescuing yeast Mot1-301 growth. AID 2716. S. cerevisiae Mot1-301 growth rescue, ATP luminescence, 38.5C; percent above DMSO median, 100 means doubled. 320,000 compounds, 1% hits. growth rescue, % at 18.8 µM;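 active = every valid replicate shows activation above 250% relative to neutral control wells; inactive = the rest, any valid replicate at or below 250%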
# Yeast Mot1 SUMO: SUMO pathway inhibitors in yeast Mot1-301 growth; S. cerevisiae Mot1-301 galactose growth, ATP luminescence, 24 h; -100 = growth of slx-deleted rescue strain; growth activity, percent, % at 42 µM; AID 493004; 2,300 tested, under 10 active; shares compounds with Mot1-301 SUMO;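 active = Signal drops as the depositor expects, and the fitted half-maximal dose is no more than ten times the top valid tested dose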;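 note: more negative values mean stronger growth rescue toward the control strain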
# Hits are given with their value; – = inactive; · = not tested or not shown; + = active, no number. A selection: hits, their analogues and other compounds. The true share with any hit is near 2%.
SMILES,MsrA inhibitor,PKA-R2B act,PKA-R1A activ,bovine MsrA act,Mot1-301 SUMO,Yeast Mot1 SUMO
CC1(C(=O)NCc2ccccc2)CN(S(C)(=O)=O)CC(=O)N1Cc1cccc(C(F)(F)F)c1 (stereo unspecified),–,·,·,·,·,·
Cc1[nH]c2ccccc2c1CC(=O)Nc1ccc(Nc2ccncc2)cc1,–,·,·,·,·,·
COc1ccc2oc(C(=O)OCC(=O)N3C(C)CCCC3C)c(C)c2c1 (stereo unspecified),–,–,–,–,–,·
C=CCNC(=S)N(C)[C@H]1C[C@H]2c3[nH]c4c(-c5ccccc5)cccc4c3CCN2C(=O)[C@H]1[C@H](C)O,–,·,·,·,·,·
CCN1C(=S)N[C@@H](c2cccs2)C(C(=O)OC)=C1C,–,–,–,–,896,–
O=C(Nc1ccc(Cl)cc1)N1CCC(c2nc(-c3ccc(F)cc3)no2)CC1,–,–,–,–,+,–
O=c1[nH]cnc2cc(Cl)ccc12,–,–,–,–,+,–
COc1cc(/C=N/NC(=O)c2cc(-c3ccccc3)nc3ccccc23)cc(OC)c1O,–,–,–,–,–,·
Cc1cccc(OCCN2CSC(=S)N(C)C2)c1,–,–,–,–,371.5,–
N#C/C(=C\c1cn(-c2ccccc2)nc1-c1cccnc1)c1nnc2n1CCCCC2,–,–,–,–,397,–
COc1ccc2[nH]cc(C(=O)C(=O)N3CCCCC3)c2c1,–,–,–,–,695,–
COc1ccccc1CNS(=O)(=O)c1ccc(F)cc1Br,–,·,·,·,·,·
C[C@H]1[C@H](c2ccccc2)Oc2cccc(NCCc3ccccc3)c2S(=O)(=O)N1Cc1ccc(F)cc1,–,·,·,·,·,·
Cc1cccc(NC(=O)CCc2ccccc2)c1,–,–,–,–,520,–
CC[C@@H]1C/C=C\Cc2ccccc2[C@H](C(=O)C[C@@H](O)CC(C)=O)OC1=O,–,–,–,–,497.3,–
CCOc1cc(/C=C/c2nc3ccccc3c(=O)[nH]2)ccc1O,–,–,–,–,–,·
COc1ccccc1C(=O)OCC(=O)NC(=O)NCc1ccccc1,–,–,–,–,891,–
O=C(NCc1ccccc1)C(C1CC1)n1c(Cc2cc(F)cc(F)c2)nc2ccccc21 (stereo unspecified),–,·,·,·,·,·
COc1ccccc1CCn1cnc(-c2ccc(Cl)cc2)c1CC(C)C,–,·,·,·,·,·
CN(C)S(=O)(=O)c1ccc(Cl)c(NC(=O)COC(=O)CNC(=O)c2ccco2)c1,–,–,–,–,–,·
CC(C)C[C@H]1COc2cc(N3CCCC3)ccc2S(=O)(=O)N1,–,·,·,·,·,·
COc1ccccc1CNC(=O)CN(c1ccc(C)cc1)S(=O)(=O)c1c(C)n[nH]c1C,–,–,–,–,912,–
Cc1ccc(C)c(-n2nnnc2SCC(=O)Nc2c(C)n(C)n(-c3ccccc3)c2=O)c1,–,–,–,–,377,–
C[C@@H]1NS(=O)(=O)c2cccc(Cl)c2O[C@@H]1c1ccccc1,–,·,·,·,·,·
CCCc1nn2c(=O)cc(CSCC(=O)Nc3ccc(OC)cc3)nc2s1,–,–,–,–,539,–
SMILES,MsrA inhibitor,PKA-R2B act,PKA-R1A activ,bovine MsrA act,Mot1-301 SUMO,Yeast Mot1 SUMO
CN(C)S(=O)(=O)c1ccc(C(=O)/C=C/c2cccnc2)cc1,–,–,–,–,644.4,–
COc1cc(OC)cc(C(=O)NCC2CCN(C(=O)C(=O)c3cccs3)CC2)c1,–,·,·,·,·,·
Cc1[nH]c2ccccc2c1CC(=O)Nc1ccc(Nc2cccnc2)c(-c2ccc(-c3ccccc3)cc2F)c1,–,·,·,·,·,·
O=C(NNc1ccc([N+](=O)[O-])cc1)Nc1ccccc1,–,–,–,–,–,·
C/C(CC(=O)Nc1ccc(C)c(Cl)c1)=N\NC(=O)c1ccco1,–,–,–,–,–,·
CCOC(=O)[C@@H]1CSCCS(=O)(=O)N1C(=O)[C@H](Cc1ccccc1)NC(=O)OC(C)(C)C,–,·,·,·,·,·
CC(SC#N)C(=O)C12CC3CC(CC(C3)C1)C2 (stereo unspecified),–,–,–,–,386,–
Cc1cc(C)cc(OCC(=O)Nc2ccc(N3CCN(C(=O)c4ccco4)CC3)cc2)c1,–,–,–,–,793,–
Cc1ccc(-n2nnc(-c3nccs3)n2)cc1,–,–,–,–,–,·
Cc1cccc(N2CCN(CCCNC(=O)c3ccc(NC(=O)C4=CSCCO4)cc3)CC2C)c1 (stereo unspecified),–,–,–,–,445,–
Cc1ccc(C)c(NC(=O)Cn2c([N+](=O)[O-])cnc2C)c1,–,–,–,–,–,·
NCc1ccc(OCCCN2CCC(C(O)(C3=CCCC3)c3ccccc3)CC2)cc1 (stereo unspecified),–,·,·,·,·,·
Cc1cc(C)c(S(=O)(=O)c2cccc(C)c2C)c(=O)[nH]1,–,–,–,–,414.6,–
COc1cc(C(=O)NCCC2=CCCCC2)ccc1OC1CCN(C(C)=O)CC1,–,–,–,–,547,–
CCC(C)NCCOc1ccccc1C (stereo unspecified),–,–,–,–,386,–
O=C(N[C@H](C(=O)N1CCC[C@H]1C(=O)NC1CCCC1)C1CCCCC1)c1ccccc1,–,·,·,·,·,·
COc1cc(SC)ccc1C(=O)N1CCCCCC1,–,–,–,–,+,–
Fc1ccc(N/N=C/c2ccncc2)c(F)c1,–,–,–,–,–,·
O=C(NN=Cc1ccccc1Cl)C(=O)Nc1cccc(C(F)(F)F)c1,–,·,·,·,·,·
CCCc1nc2c(nnn2Cc2ccccc2F)c(=O)[nH]1,–,–,–,–,386,–
Cc1ccc(/C=c2\sc3n(c2=O)CN(c2cccc(Br)c2)CN=3)o1,–,–,–,–,·,·
COc1cc(NC(=S)N2CCN(C(=O)C3CCCO3)CC2)c(OC)cc1Cl (stereo unspecified),–,–,–,–,370,–
CC[C@H]1C/C=C\Cc2ccccc2[C@H](C(=O)C[C@@H](O)CC(C)=O)OC1=O,–,–,–,–,–,·
NC1=NC2(CCCC2)N=C(Nc2ccccc2)N1,–,–,–,–,722.4,–
Cc1[nH]c2ccccc2c1C1=CC(=O)C=CC1=O,–,–,–,–,·,·
CN(C)CCN1CCN(C2CN(Cc3ccccc3)S(=O)(=O)C2)CC1 (stereo unspecified),–,·,·,–,·,·
O=C1CC(N(CCc2ccccc2)C(=S)Nc2ccccc2)C(=O)N1c1ccc(F)cc1 (stereo unspecified),–,–,–,–,700,–
O=C(COc1ccccc1)Nc1ccc(OC(F)(F)C(F)F)c(NC(=O)COc2ccccc2)c1,–,–,–,–,961.0,–
CCOCCCNC(=O)C(c1ccc(OC)cc1)N(Cc1cccs1)C(=O)c1ccccn1 (stereo unspecified),–,–,–,–,522,–
CCCNC(=O)C1(C)CCCN(Cc2ccccc2F)C1 (stereo unspecified),–,·,·,–,·,·

# Compound activity as filed in PubChem BioAssay.
